Assay results reported in PubChem BioAssay (EPA / NIEHS).
The source made the active and inactive calls. Rule for the calls: active = hit-call score of the fitted dose curve at least 0.9, where 1 is the maximum; inactive = score below 0.9.

Assay: CCTE_Simmons_MITO_inhib_resp_rate: CCTE's HepG2 Seahorse XF Respirometric Screening Assay at Inhibited Respiratory State [full ETC block], Simmons Lab (AID 2284006)
Details: actives raise or lower the signal
Description: CCTE_Simmons_MITO is cell-based, respirometric assay using HepG2 cells and a Seahorse XF Analyzer to measure oxygen consumption rates over four temporal phases spanning a total of 72 minutes: pre-injection (pre-treatment), basal (following test compound injection), maximal (following FCCP uncoupler injection), and inhibited (following rotenone/antimycin A injection)CCTE_Simmons_MITO_inhib_resp_rate is one of 4 assay components calculated from the CCTE_Simmons_MITO assay. It is designed to make measurements of inhibited respiration using a form of respirometric reporter, as detected with […] signals by Seahorse XF96 technology. Data from the assay component CCTE_Simmons_MITO_inhib_resp_rate was analyzed at the endpoint, CCTE_Simmons_MITO_inhib_resp_rate_OCR, with bidirectional fitting relative to DMSO as the negative control and baseline of activity. Using a type of respirometric reporter, measures of inhibited respiration for gain or loss-of-signal activity can be used to understand cellular oxygen consumption as it relates to cellular respiration. To generalize the intended target to other relatable targets, this assay endpoint is annotated to the mitochondria intended target family, where the subfamily is respiration.
Test chemicals were administered as a titrated series of 7 concentrations from 125 nM up to 100 uM [final] prior to kinetic endpoint detection at 6 minute intervals [3 min mix followed by 3 minutes measure] for 72 minutes. Three biological replicates of technical singles were run for every chemical concentration tested. Dimethylsulfoxide [DMSO] was used as the vehicle control. The electron transport chain inhibitor fenpyroximate was used as the positive control for decreased basal respiration and was administered as a titrated series of 6 concentrations from 250 nM up to 2.75 uM [final] with technical triplicates for the top concentration only. The uncoupler 2,4-dintirophenol was used as the positive control for increased basal respiration and was administered as a titrated series of 6 concentrations from 938 nM up to 40 uM [final] with technical triplicates for the top concentration only. A Seahorse XF Analzyer is required to measure the response.

Structure (SMILES)	outcome	AC50
CN1CCN(c2ccccc2/C=C2\SCCN(c3ccc(Cl)c(Cl)c3)C2=O)CC1	inactive	
NC(=O)N1C(=O)C(C(=O)c2cc(Cl)cs2)c2cc(F)c(Cl)cc21 (stereo not drawn)	inactive	
O=[N+]([O-])c1ccc(O)cc1	inactive	
Oc1cc2ccccc2c2ccccc12		11.1 µM (active)
CCCCCCCCCCCCN1CCCC1=O	inactive	
Nc1cccc2c(N)cccc12		39.8 µM (active)
CCCOC(=O)c1ccc(O)cc1	inactive	
O=C(O)Cc1cc(I)c(Oc2cc(I)c(O)c(I)c2)c(I)c1	inactive	
CCc1nn(C2CCCCC2)c2cc(C3(C#N)CCC(C(=O)O)CC3)ccc12 (stereo not drawn)	inactive	
NC(=O)N(O)[C@@H]1C=C[C@H](Oc2cccc(Oc3ccc(F)cc3)c2)C1	inactive	
OC1CCC(C2CCCCC2)CC1 (stereo not drawn)	inactive	
Cc1cc(CCN2CCN(c3nsc4ccccc34)CC2)cc2c1NC(=O)CC2(C)C	inactive	
CC[C@H](c1ccc(O)cc1)[C@@H](CC)c1ccc(O)cc1		40.4 µM (active)
